# ChEMBL document CHEMBL3988442, “University of Dundee, Small-Polar-MMV Screening Library” (2021)
# For some assays here: Potency and affinity values are given separately.
# Columns and labels:
# [1] = target: T1, Methionyl-tRNA synthetase, putative (Leishmania donovani (strain BPK282A1)) (UniProt E9BF75); experiment: Leishmania donovani Methionine tRNA synthetase (LdMetRS):v7. Dose response assay; type: functional; parameters: conc 80 nM, time 150 minutes
# T1 sequence (whole entry): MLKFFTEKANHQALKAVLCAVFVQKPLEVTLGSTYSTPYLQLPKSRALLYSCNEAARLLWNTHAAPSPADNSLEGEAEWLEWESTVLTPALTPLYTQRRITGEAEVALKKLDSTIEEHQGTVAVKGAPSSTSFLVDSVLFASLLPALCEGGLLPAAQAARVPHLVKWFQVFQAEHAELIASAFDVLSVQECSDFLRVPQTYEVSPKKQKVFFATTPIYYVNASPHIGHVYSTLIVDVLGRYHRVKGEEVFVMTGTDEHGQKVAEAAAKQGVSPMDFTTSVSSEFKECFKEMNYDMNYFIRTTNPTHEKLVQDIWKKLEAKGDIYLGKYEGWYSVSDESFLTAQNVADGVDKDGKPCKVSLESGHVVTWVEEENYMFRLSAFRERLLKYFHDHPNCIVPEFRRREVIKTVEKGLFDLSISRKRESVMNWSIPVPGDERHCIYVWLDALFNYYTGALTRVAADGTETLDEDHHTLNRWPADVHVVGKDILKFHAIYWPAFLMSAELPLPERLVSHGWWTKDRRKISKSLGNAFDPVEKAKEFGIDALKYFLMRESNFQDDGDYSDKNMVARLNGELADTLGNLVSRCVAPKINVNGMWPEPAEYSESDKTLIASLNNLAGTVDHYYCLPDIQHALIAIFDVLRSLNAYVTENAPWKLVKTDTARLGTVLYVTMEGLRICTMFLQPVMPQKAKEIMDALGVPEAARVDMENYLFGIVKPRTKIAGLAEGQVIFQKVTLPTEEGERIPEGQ
# [2] = target: Protein translocase subunit SecA (Escherichia coli (strain K12)) (UniProt P10408); experiment: Assay to Identify E. coli SecA ATPase Inhibitors; type: functional; parameters: scale not given: direction of the effect not stated beside the values; conditions: 30 µM
# [3] = target: T2, Ubiquitin-activating enzyme e1, putative (Leishmania donovani (strain BPK282A1)) (UniProt E9BSI1); experiment: Leishmania donovani Ubiquitin Activating Enzyme (LdE1); type: functional; parameters: scale not given: direction of the effect not stated beside the values; conditions: 30 µM
# T2 sequence (whole entry): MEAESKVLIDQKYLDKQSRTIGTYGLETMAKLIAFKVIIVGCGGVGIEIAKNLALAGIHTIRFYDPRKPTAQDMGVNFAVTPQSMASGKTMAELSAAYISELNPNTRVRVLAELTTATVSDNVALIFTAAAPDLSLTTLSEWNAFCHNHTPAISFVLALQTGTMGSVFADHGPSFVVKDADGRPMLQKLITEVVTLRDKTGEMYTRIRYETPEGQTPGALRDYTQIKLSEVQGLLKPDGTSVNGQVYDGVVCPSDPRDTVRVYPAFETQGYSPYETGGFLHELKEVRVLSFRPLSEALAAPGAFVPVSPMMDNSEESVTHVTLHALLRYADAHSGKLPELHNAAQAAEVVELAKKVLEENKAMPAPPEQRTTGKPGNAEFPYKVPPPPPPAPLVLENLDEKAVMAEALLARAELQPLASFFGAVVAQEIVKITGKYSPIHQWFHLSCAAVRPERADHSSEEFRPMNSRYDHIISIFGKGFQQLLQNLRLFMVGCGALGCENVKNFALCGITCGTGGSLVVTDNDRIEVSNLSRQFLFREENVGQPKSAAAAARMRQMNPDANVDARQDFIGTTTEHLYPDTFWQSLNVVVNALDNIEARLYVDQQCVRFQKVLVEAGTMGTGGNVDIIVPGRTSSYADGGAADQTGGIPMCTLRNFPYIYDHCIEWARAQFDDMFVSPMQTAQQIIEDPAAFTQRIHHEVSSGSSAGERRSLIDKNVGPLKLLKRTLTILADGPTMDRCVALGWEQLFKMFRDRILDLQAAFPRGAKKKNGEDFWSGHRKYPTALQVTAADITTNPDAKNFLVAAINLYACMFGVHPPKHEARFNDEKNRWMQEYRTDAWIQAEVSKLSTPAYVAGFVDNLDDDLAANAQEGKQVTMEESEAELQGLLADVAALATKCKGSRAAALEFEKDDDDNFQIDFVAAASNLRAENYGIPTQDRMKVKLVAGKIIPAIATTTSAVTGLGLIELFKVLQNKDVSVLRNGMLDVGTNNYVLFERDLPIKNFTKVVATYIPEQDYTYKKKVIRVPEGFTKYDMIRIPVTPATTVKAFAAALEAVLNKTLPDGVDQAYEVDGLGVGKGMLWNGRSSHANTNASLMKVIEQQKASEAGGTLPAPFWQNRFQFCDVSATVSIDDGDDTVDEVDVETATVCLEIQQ
# [4] = target: AMP-activated protein kinase, AMPK (Homo sapiens) (UniProt P54646+O43741+P54619+Q9UGJ0+Q9Y478+Q13131+Q9UGI9); experiment: AMP-dependent Kinase enzyme assay. An in vitro enzyme assay that detects ADP turnover that is directly proportional to AMPK activity. This uses naive AMPK that is activated during the assay with MK-8722; type: functional; parameters: scale not given: direction of the effect not stated beside the values; conditions: 30 µM
# [5] = target: Sialic acid-binding Ig-like lectin 9 (Homo sapiens) (UniProt Q9Y336); experiment: Hs-Siglec9 ALPHAscreen SOP 20170721; parameters: scale not given: direction of the effect not stated beside the values; conditions: 10 µM
# Trypanosoma cruzi = experiment: Trypanosoma cruzi phosphomannomutase and mannose-1-phosphate guanylyltransferase assay; type: functional; parameters: scale not given: direction of the effect not stated beside the values; conditions: 10 µM
# [6] = target: T3, Arginase-2, mitochondrial (Homo sapiens) (UniProt P78540); experiment: in vitro enzyme assay to detect the production of urea directly proportional to the activity of Arginase II; type: functional; parameters: scale not given: in the data most compounds retested in dose-response had high values; conditions: 33.3 µM
# T3 sequence (whole entry): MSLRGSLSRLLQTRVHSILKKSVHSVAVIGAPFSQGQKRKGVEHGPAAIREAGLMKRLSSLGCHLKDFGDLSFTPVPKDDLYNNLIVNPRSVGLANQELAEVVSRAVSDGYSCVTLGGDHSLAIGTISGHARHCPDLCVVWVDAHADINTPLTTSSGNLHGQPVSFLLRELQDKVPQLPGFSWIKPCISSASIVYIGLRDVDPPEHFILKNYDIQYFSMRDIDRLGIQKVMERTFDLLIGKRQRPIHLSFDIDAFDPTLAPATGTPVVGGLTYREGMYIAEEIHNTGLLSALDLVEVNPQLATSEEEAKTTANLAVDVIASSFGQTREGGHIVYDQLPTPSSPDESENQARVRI
# [7] = target: T4, Proteasome subunit beta (Trypanosoma cruzi) (UniProt O96673); experiment: Trypanosoma cruzi proteasome chymotrypsin-like activity (TcProtChymo) assay.; type: functional; parameters: scale not given: in the data most compounds retested in dose-response had high values; conditions: 9.37 µM
# T4 sequence (whole entry): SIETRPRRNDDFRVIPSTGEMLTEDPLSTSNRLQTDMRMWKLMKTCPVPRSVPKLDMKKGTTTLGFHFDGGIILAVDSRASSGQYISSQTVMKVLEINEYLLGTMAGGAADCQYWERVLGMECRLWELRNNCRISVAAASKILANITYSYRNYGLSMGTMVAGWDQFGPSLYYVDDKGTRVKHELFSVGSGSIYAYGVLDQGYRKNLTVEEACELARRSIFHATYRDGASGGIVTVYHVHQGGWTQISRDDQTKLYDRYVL
# Homo sapiens = organism: Homo sapiens; experiment: To identify inhibition of the IFN signalling (Jak-Stat) pathway via expression of an eGFP reporter gene under the control of an IFN-stimulated response element (ISRE) containing MxA promoter.; type: functional; parameters: scale not given: direction of the effect not stated beside the values; conditions: 30 µM
# [8] = target: T5, Tyrosyl-tRNA synthetase, putative (Trypanosoma cruzi (strain CL Brener)) (UniProt Q4DSP6); experiment: Trypanosoma cruzi tyrosyl tRNA synthetase (TcYRS) _High Tyrosine SOP; type: functional; parameters: scale not given: in the data most compounds retested in dose-response had high values; conditions: 30 µM
# T5 sequence (whole entry): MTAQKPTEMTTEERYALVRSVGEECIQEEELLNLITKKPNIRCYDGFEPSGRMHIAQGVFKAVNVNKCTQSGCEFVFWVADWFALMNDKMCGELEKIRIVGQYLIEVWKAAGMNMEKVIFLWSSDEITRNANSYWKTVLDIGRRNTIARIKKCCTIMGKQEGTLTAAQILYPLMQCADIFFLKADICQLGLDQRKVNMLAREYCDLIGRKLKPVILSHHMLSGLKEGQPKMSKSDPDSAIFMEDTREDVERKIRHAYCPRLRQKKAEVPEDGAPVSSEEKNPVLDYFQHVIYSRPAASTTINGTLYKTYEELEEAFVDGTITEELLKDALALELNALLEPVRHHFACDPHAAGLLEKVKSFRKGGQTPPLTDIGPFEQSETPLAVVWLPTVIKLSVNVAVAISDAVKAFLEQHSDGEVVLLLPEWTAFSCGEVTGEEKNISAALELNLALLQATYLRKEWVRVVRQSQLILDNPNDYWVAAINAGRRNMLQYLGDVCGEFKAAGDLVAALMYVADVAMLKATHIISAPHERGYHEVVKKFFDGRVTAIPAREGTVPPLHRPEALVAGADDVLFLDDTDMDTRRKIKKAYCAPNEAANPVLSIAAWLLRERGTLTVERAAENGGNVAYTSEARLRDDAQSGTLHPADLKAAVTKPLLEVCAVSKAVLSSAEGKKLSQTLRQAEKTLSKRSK
# [9] = target: T5, Tyrosyl-tRNA synthetase, putative (Trypanosoma cruzi (strain CL Brener)); experiment: Trypanosoma cruzi tyrosyl tRNA synthetase (TcYRS) SOP; type: functional; parameters: scale not given: direction of the effect not stated beside the values; conditions: 30 µM
# [10] = target: Chromo domain-containing protein 1 (Saccharomyces cerevisiae (strain ATCC 204508 / S288c) (Baker's yeast)) (UniProt P32657); experiment: ScCHD-1 Enzyme Inhibition Assay; type: functional; parameters: scale not given: in the data most compounds retested in dose-response had high values; conditions: 30 µM
# Chromo domain-containing protein 1 (Saccharomyces cerevisiae (strain ATCC 204508 / S288c) (Baker's yeast)), sequence (P32657 whole entry, the tested form may be a part): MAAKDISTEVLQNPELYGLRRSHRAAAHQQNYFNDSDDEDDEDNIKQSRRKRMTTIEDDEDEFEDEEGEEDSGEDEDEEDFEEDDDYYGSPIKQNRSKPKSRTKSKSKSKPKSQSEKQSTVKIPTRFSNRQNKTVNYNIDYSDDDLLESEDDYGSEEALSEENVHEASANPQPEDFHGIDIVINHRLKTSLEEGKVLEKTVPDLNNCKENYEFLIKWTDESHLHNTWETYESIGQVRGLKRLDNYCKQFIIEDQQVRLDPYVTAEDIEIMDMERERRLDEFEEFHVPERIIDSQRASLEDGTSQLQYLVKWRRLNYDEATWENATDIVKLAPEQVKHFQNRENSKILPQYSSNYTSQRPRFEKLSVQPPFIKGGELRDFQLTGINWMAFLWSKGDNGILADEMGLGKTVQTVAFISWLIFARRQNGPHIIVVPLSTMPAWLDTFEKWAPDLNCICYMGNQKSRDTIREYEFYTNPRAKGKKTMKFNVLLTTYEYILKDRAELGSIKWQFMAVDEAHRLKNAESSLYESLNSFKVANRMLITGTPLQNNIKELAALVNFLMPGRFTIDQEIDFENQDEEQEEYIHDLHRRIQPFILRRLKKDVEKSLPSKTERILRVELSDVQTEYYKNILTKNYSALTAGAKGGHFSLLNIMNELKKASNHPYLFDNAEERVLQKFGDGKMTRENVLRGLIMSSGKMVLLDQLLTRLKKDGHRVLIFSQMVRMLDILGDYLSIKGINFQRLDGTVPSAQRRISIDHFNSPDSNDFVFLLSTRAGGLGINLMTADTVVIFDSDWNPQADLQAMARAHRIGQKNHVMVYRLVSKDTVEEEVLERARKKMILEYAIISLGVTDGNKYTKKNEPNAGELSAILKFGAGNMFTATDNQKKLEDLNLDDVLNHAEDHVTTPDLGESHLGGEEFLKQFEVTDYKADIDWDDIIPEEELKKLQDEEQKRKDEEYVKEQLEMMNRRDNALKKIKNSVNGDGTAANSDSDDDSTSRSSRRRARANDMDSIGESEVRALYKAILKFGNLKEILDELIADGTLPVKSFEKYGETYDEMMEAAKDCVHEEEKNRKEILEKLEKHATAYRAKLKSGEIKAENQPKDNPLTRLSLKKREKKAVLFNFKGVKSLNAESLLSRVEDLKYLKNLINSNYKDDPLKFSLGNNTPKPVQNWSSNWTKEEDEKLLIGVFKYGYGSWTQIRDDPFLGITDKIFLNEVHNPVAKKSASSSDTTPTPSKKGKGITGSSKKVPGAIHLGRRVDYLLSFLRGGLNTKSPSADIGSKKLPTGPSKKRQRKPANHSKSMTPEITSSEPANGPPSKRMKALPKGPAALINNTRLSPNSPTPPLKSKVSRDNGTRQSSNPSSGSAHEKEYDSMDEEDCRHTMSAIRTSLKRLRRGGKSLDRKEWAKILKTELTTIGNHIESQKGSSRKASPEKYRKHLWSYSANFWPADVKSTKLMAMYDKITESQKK
# Sialic acid-binding Ig-like lectin 9 (Homo sapiens), sequence (Q9Y336 whole entry): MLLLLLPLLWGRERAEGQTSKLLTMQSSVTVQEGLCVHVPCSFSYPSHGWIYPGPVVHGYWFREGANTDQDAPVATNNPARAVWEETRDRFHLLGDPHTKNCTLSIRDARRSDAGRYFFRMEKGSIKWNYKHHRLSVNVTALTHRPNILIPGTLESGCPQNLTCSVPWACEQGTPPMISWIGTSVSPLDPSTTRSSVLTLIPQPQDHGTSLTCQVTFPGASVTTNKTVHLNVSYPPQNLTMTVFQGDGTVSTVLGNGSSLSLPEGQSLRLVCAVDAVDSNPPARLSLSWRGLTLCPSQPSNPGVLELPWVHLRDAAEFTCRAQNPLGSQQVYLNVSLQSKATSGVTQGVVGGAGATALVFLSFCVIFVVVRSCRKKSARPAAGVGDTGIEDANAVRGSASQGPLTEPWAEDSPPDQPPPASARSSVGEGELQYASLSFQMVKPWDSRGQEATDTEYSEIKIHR
# Protein translocase subunit SecA (Escherichia coli (strain K12)), sequence (P10408 whole entry): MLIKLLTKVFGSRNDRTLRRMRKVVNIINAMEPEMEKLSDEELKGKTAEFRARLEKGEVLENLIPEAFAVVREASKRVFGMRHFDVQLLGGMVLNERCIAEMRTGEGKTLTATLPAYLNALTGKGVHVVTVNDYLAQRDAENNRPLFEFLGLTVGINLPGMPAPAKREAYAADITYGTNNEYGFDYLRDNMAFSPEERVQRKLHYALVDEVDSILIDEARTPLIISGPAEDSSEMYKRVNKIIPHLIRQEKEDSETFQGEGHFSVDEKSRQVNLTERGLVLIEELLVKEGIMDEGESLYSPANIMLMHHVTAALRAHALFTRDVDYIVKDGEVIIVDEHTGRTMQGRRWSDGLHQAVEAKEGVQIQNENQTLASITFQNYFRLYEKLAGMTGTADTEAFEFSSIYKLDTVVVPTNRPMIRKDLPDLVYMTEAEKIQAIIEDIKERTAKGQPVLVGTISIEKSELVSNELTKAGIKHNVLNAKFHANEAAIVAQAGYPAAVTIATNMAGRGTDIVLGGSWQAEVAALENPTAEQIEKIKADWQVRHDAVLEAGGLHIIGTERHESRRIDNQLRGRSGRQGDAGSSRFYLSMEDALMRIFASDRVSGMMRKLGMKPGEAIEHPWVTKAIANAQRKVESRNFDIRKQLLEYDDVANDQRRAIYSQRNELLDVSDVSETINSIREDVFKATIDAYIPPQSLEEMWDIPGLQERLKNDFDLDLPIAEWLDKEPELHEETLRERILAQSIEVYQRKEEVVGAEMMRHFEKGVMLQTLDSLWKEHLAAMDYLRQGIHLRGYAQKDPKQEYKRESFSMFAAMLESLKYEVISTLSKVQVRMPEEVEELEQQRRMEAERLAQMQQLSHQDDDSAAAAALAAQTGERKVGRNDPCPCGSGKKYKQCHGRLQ
smiles,measurement,setting,value
O=C(c1ccc2[nH]ccc2c1)N1CCn2cnc(COCC3CC3)c2C1,PXC50,"[1]; BOTTOM 5.122464756, HILLSLOPE 1.784249951, MAX_EFFECT 79.5379538, TOP 100.0",4.27
same,PXC50,"[1]; BOTTOM 5.453463465, HILLSLOPE 1.390916791, MAX_EFFECT 57.24637681, TOP 100.0",4.07
same,PXC50,[1]; MAX_EFFECT 37.27598566,< 4
same,Percent Effect,[2],1.11%
same,Percent Effect,[3],7.79%
same,Percent Effect,[4],5.2%
same,Percent Effect,[5],-2.14%
same,Percent Effect,Trypanosoma cruzi,-2.66%
same,Percent Effect,[6],13.6%
same,Percent Effect,[7],17.4%
same,Percent Effect,Homo sapiens,5.61%
same,Percent Effect,[8],26.5%
same,Percent Effect,[9],37.2%
same,Percent Effect,[10],-6.46%
CS(=O)(=O)N1CCN(c2ccc3ccc(C(=O)NC4CC4)cn23)CC1,PXC50,"[1]; BOTTOM 0.676888483, HILLSLOPE 1.632295337, MAX_EFFECT 62.22222222, TOP 67.77025413",4.71
same,PXC50,"[1]; BOTTOM 0.960464126, HILLSLOPE 4.237364112, MAX_EFFECT 56.37583893, TOP 52.03393569",4.89
same,PXC50,"[1]; BOTTOM 1.708048652, HILLSLOPE 3.091987727, MAX_EFFECT 59.02777778, TOP 55.32905726",4.97
same,PXC50,"[1]; BOTTOM 3.037239637, HILLSLOPE 2.011804467, MAX_EFFECT 63.24110672, TOP 62.63598189",4.98
same,PXC50,"[1]; BOTTOM -1.02344126, HILLSLOPE 1.263595064, MAX_EFFECT 66.72443674, TOP 100.0",4.26
c1ccc(COC2CCN(c3cncc(-n4cccn4)n3)CC2)cc1,PXC50,[1]; MAX_EFFECT 8.551068884,< 4
same,PXC50,[1]; MAX_EFFECT 14.26056338,< 4
same,Percent Effect,[2],-2.59%
same,Percent Effect,[3],5.41%
same,Percent Effect,[4],-5.76%
same,Percent Effect,[5],-7.06%
same,Percent Effect,Trypanosoma cruzi,4.3%
same,Percent Effect,[6],2.08%
same,Percent Effect,[7],19.2%
same,Percent Effect,Homo sapiens,14.3%
same,Percent Effect,[8],8.91%
same,Percent Effect,[9],13.4%
same,Percent Effect,[10],-2.69%
